Inconclusive results are not listed. Entries that show only a call come without a potency. The source made the active and inactive calls. Calls follow the shape of the dose curve; as a rule, active = well fitted inhibition curve with a large enough effect; inconclusive = small, poorly fitted or top-dose-only effect; inactive = flat fitted curve, though single readings scatter. Peptide text beside a SMILES is read from it.
test system: DIV17; test: qHTS profiling for inhibitors of Plasmodium falciparum proliferation (AID 504749); also: nearly all actives have a fitted effect of over 60% in size; conditions: P. falciparum in erythrocytes, SYBR Green DNA, 72 h; series mostly up to 12.8 µM
Summary of the method: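 Quantitative HTS: compounds pinned into medium, infected erythrocytes added (0.3% parasitemia, 2.5% hematocrit), 72 h culture at 37 C under 5% CO2. Saponin/Triton lysis with SYBR Green I, overnight RT, then fluorescence read.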
Potency is read from the fitted curve at half-maximal effect.

SMILES | Potency
CCC(C)C(=O)OC1CCC=C2C=CC(C)C(CCC3CC(O)CC(=O)O3)[C@@H]21 (stereo not given in full) | inactive
C[C@]1(c2ccccc2)OC(C(=O)O)=CC1=O | inactive
OCC1OC([S-])[C@H](O)C(O)C1O.[Au+] (stereo not given in full) | inactive
COC(=O)N/N=C/C1=C[N+](=O)c2ccccc2[N+]1=O | inactive
CN1CC(=O)N=C1N | inactive
CNC1CC(N)[C@H](O)[C@@H](O[C@@H]2OC(CO)C3OC4(OC(C(N)CO)C(O)C(O)C4O)O[C@@H]3[C@H]2O)C1O (stereo not given in full) | inactive
COC1C=CO[C@@]2(C)Oc3c(C)c(O)c4c(O)c(c(C=NN5CCN(C)CC5)c(O)c4c3C2=O)NC(=O)/C(C)=C\C=CC(C)C(O)[C@@H](C)C(O)C(C)[C@H](OC(C)=O)C1C (stereo not given in full) | 269 nM (active)
CC(=O)N[C@@H]1C(O)OC(CO)C(O)C1O (stereo not given in full) | inactive
CCC(CCC(C)C1CCC2C3CC=C4CC(O)CC[C@@]4(C)C3CC[C@@]12C)C(C)C (stereo not given in full) | inactive
O=C1OC(CO)C(O)C(O)C1O (stereo not given) | inactive
COc1ccc(CC(N)C(=O)NC2C(CO)OC(n3cnc4c(N(C)C)ncnc43)C2O)cc1 (stereo not given) | 757 nM (active)
CCCC(=O)O[C@]1(C(=O)CO)CCC2[C@@H]3CCC4=CC(=O)CC[C@]4(C)C3C(O)C[C@]21C (stereo not given in full) | inactive
COC(=O)C(Cc1ccccc1)NC(=O)C(N)CC(=O)O (stereo not drawn) (H-Asp-Phe-OMe; configuration not given here) | inactive
CC1(C)SC2C(N3C(=O)C(c4ccccc4)NC3(C)C)C(=O)N2C1C(=O)O (stereo not given) | inactive
CC1CCC(C(C)C)C(=O)C1 (stereo not given) | inactive

Source: PubChem BioAssay (NCATS)
